# Experimental data as given in the supplement of paper PMC11417369.
# ± gives the standard deviation of the averaged measurements. Over roughly 25,000 sequences, “ln(normalized median fluorescence intensity)” has its median near 7.9; the highest 2% begin near 11. The list comes from a sample in which the highest values are over-represented; it also holds similar and randomly drawn sequences.
# System: PfAP2-I AP2 domain 3 (GST-tagged)
# Assay: gcPBM binding intensity (ln(normalized median fluorescence intensity)); higher = stronger DNA binding
# In short: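 Binding intensity is defined as the maximum Masliner-normalised natural-log median intensity across replicate spots for either probe orientation. It was measured on an Agilent 4 × 180k array of primer-extended double-stranded 36-bp intergenic genomic probes and negative controls, to which GST-tagged P. falciparum DNA-binding domains made in E. coli were applied for 1 h in 1× PBS with 1% milk, 0.2 mg/ml BSA, 0.5% salmon testes DNA and 0.03% Triton X-100. Detection was by Alexa488 anti-GST antibody and scanning at 488 nm.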
row,Sequence,gcPBM binding intensity (ln)
1,AATAATATATATTACACACGCATCGTTCATTTATTT [CACACA_site2391],7.87 ± 0.92
2,TTATTCATATTATCATGTACTTATATATATTGTCAT [XGTACX_site2231],7.72 ± 0.55
3,AAAGAAGGGAAACACACACACACACCCACAAAAAAA [CACACA_site3766],8.17 ± 0.21
4,AAATAACAAAAGAAGGTGCTCATAAAAATTCATACA [GTGCAC_site9864],8.51 ± 0.28
5,AAAAAAAAAAAAAGTACACACTTTTGCGTACATGTA [CACACA_site7449],8.06 ± 0.63
6,TAAAAATTCAATTGCACACGCACATATTTTAATAAG [CACACA_site2014],8.8 ± 0.057
7,ATATCTTATAATACGGTGCACTTGACATGAACAACT [GTGCAC_site9987],10.7 ± 0.3
8,ACAATATGCAAAAAGTGTACACATTCATTTATATAA [XGTACX_site1061],8.34 ± 0.32
9,TTATAAAAAAAAAAAAAAAAGAAAATGAATTCACGA [CACACA_negctrl_site1248],8.19 ± 0.3
10,AAATTAAAGGCATAAAAGAAAATATTTAATAAAAAA [CACACA_negctrl_site1689],7.71 ± 0.73
11,AATAATTTTTTAAACACACACACATATATATATATA [CACACA_site95],9.32 ± 0.28
12,TGCATTATTTACAAGGTGCGTTACAAATGTGTAACA [GTGCAC_site9442],11.3 ± 0.88
13,TTTTGTTATTTTTTAGTGCATATAAAGGTTGTTAAG,10.7 ± 0.4
14,GTATTTATAATACGGCGTACATAAAAAAAAAAAAAA [XGTACX_site3705],8.14 ± 0.45
15,TTCCAAAAAGTTATTACACACATATGTGCACATATA [CACACA_site6465],10 ± 0.4
16,TATTAAATATATATTACATGCAAAAAAAAAAAACAA [TGCATGCA_site705],7.97 ± 0.52
17,AAAAAAAAAAAAAGTGCACACTTTTAATATAAATAT [CACACA_site3314],10 ± 0.35
18,CTTATATATACGTGCACACATATATATAAGATATAT [CACACA_site1752],11.03 ± 0.11
19,TATAAAAATAAGCACACACACAAATATATATTTATT [CACACA_site922],8.12 ± 0.25
20,TATTTTACATCTTCTCACATTTTATCACTTTTTAAA [CACACA_negctrl_site330],8.08 ± 0.45

row,Sequence,gcPBM binding intensity (ln)
1,TTTATTTGGACATATACACACTTAAATATGTTTATT [CACACA_site6021],7.59 ± 0.47
2,TTTATTTGTAACGGTTGTACTTGTATATCATTATGA [XGTACX_site4281],7.72 ± 0.4
3,ACATATTTTTAATACACACTCAAAAAAGTACTTAAC [CACACA_site3014],8.2 ± 0.28
4,ATATTTCTGTGTGGATGTACATTATTAGCAGGCTTT [XGTACX_site6496],8.12 ± 0.73
5,TTTTTTTTTTTCGGGGGTACTAATATATTATTAATA [XGTACX_site7809],10.8 ± 0.47
6,AATATAATATAATGCACACATAAAAAAAAAAAAAAA [CACACA_site304],11.1 ± 0.87
7,TTTATTTAAAATAAGTGTACTAGAAAAATTAAGCAG [XGTACX_site4982],8.55 ± 0.16
8,CCATTAAGACACATTGCACACGTGCACCCATAGAAA [CACACA_site4388],10.79 ± 0.021
9,AAAAATATATAACAAAGTACATATATATTTAGTAAT [XGTACX_site8791],7.43 ± 0.4
10,CTATTTCAATTTAGTGCACACATTTTAATTTATAAG [CACACA_site2040],11.4 ± 0.49
11,AAATCAAACTTTGGTGTGCACAAATATATACATATA [GTGCAC_site9986],10.545 ± 0.007
12,TGAAGGATATATTCCGTGCACATATAAATATATACA,11.035 ± 0.007
13,AAAAATAGAATAAATACACACCCGTGTAACGGATTT [CACACA_site3372],7.29 ± 0.93
14,TTGGGTGCATATATTTGTACACATTATTTCTATTTT [XGTACX_site3688],11.2 ± 0.85
15,TATAGGTATATATAAGTGCAATATATATGTATATAC [GTGCAC_site9427],10.9 ± 0.41
16,ATATATATTTTTTAAACACACACATAAATATTTGTG [CACACA_site8936],7.97 ± 0.38
17,TATTTCAAACTGTTCTCACACACGAAATTAGAAATG [CACACA_site611],7.57 ± 0.66
18,TAATGGAAACCATTTATTTTCTGCAATATATTTTTT [CACACA_negctrl_site1653],7.67 ± 0.35
19,ATAATATTTTATATAGTGCATTTGCTCATTATATAT [GTGCAC_site9528],9.85 ± 0.45
20,TTATATGCATAAAAAGGTACACATATATAAATAAAT [XGTACX_site6894],8.23 ± 0.4

row,Sequence,gcPBM binding intensity (ln)
1,TATATATATATATATGTGCACATATTTATATGTTTT,9.85 ± 0.22
2,ATTAATAAAAAATTTTAAAAAATAAATAAAATAAAA [TGCATGCA_negctrl_site113],7.58 ± 0.42
3,ACCCATTGCTCACGTGCACACATAGAAAAATAATTC [CACACA_site4389],10.7 ± 0.16
4,TGAAATAACCCATGTGCATGCACTTCAATAACTGAA [TGCATGCA_site1041],9.54 ± 0.47
5,ACATTTACAAGGAAAGTGCATATAAGAAAAATAAAA [GTGCAC_site9587],10.2 ± 0.11
6,TTATGGTGCAACATTATGCACACCGTTAAATAACTA [CACACA_site3846],11.1 ± 0.52
7,AAATAAATAAATAGAGTGCATATATATATATATTTT,10.01 ± 0.042
8,TATGTATATATTTGTGCACACCAAAGTTTGATTTTA [CACACA_site1861],10.71 ± 0.014
9,AATACTTTTTATTTAGTGCATAAGAAAATATAAATC [GTGCAC_site9875],10.9 ± 0.44
10,AAAACAAACAAAAAAAAAAAAAAAAATATCAATCTA [TGCATGCA_negctrl_site203],7.01 ± 0.52
11,ATATATATATATTTCGTGCACTGATAATATTATTTT,11.2 ± 0.35
12,AACATGTTAAAATAAACACACAGCTAAGGTTTTTTT [CACACA_site157],7.4 ± 0.69
13,TGAAAAATGTAATGCTCACACATATATATATATATA [CACACA_site5213],9.41 ± 0.24
14,TAATATATAACGTGCACACACACATTTACGTATGAA [CACACA_site1832],10.86 ± 0.064
15,AAGGATATAACATACACACACACACGGATATAAATA [CACACA_site7867],7.91 ± 0.6
16,AAAATTATTTAGTAAGTGCAAAAAAAAAAAAAAAAA,10.1 ± 0.23
17,AAATTTATTATATATACATGCAATCATAAATAATGT [TGCATGCA_site539],7.68 ± 0.48
18,GTGTAGTAAAATCGATGTACGTACAAATCAATTATT [XGTACX_site7662],8.06 ± 0.39
